Laboratory results taken from ChEMBL document CHEMBL3988442, “University of Dundee, Small-Polar-MMV Screening Library” (2021).

Columns and labels:
[1] = target: T1, Aspartate--tRNA(Asp/Asn) ligase (Mycobacterium tuberculosis (strain ATCC 25618 / H37Rv)) (UniProt P9WFW3); assay: Assay for Asp RNA synthetase-1 from Mycobacterium tuberculosis; assay type: functional; design: scale not given: direction of the effect not stated beside the values; conditions: 30 µM; note: in the data most compounds retested in dose-response had high values
T1 sequence (whole entry): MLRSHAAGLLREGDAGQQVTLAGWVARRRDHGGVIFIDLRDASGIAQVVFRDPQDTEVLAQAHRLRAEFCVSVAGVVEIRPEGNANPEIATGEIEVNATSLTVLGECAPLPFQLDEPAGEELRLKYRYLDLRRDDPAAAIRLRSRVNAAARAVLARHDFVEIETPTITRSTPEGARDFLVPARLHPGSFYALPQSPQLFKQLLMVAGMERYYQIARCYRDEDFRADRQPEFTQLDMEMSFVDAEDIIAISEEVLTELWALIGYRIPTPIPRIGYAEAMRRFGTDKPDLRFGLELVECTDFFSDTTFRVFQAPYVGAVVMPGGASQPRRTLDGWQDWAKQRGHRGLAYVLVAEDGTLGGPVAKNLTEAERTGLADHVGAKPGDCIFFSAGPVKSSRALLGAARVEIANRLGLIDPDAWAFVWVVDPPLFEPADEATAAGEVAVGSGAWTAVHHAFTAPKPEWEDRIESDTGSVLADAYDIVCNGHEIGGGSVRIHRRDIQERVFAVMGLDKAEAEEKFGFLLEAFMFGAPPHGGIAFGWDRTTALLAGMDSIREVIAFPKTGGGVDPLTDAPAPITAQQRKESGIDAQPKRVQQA

[2] = target: Shiga toxin 2 (Escherichia coli O157:H7) (UniProt P09385+P09386); assay: E. coli 0.157:H7 Shiga Toxin SOP - stx2 screening assay; assay type: functional; design: scale not given: direction of the effect not stated beside the values; conditions: 30 µM

SMILES | Percent Effect [1] | Percent Effect [2]
CN(C)S(=O)(=O)N1CCC(Oc2ccc(C#N)cn2)CC1 | 5.76% | -4.88%
CCOC(=O)NC(CNC(=O)c1ncccn1)CC(C)C (configuration not stated) | 6.25% | 4.71%
CC(C)(O)CN1CCN(C(=O)c2cc3ccccc3c(=O)[nH]2)CC1 | -2.19% | -6.56%
COCCO[C@@H]1CCN(C(=O)c2ccc(C)o2)[C@@H]1Cc1cnn(C)c1 | 2.6% | 2.85%
Cc1nc(C)n(CC2CCCN2Cc2cn3c(C)cccc3n2)n1 (configuration not stated) | -5.04% | -2.35%
Cc1noc(C)c1CN(C)CC1CCCN1c1cccnn1 (configuration not stated) | -1.56% | 14.9%
COCC1CCCN(C(=O)c2cc(Cn3ccc4ccccc43)[nH]n2)C1 (configuration not stated) | 9.18% | -24.9%
O=C(NC1CCCC1)N1CCCC(c2nccn2Cc2ccncc2)C1 (configuration not stated) | -4.62% | 12.8%
Cc1nc(N2CCN(C(=O)c3ccsc3)CC2)c2cnn(C)c2n1 | 5.51% | 0.569%
CN(C)CC(=O)N1CCC2(CC1)CN(c1ccsc1)C(=O)CO2 | 5.4% | -4%
CCOCCn1nc(C)cc1C(=O)N1CCOCC(CO)C1 (configuration not stated) | -1.08% | -28%
CN(C)C(CNC(=O)c1cccc(-n2cnnn2)c1)c1ccccc1Cl (configuration not stated) | 3.08% | -14.9%
CN(C)C(=O)CN1CCCC2(CCN(c3ccsc3)C2=O)C1 (configuration not stated) | 2.4% | -21.7%
Cc1ccc(-c2nc(CN3CCOC(Cn4cccn4)C3)cs2)o1 (configuration not stated) | -1.71% | -9.02%
O=C(c1cccc2cccnc12)N1CCCN(c2cccnn2)CC1 | -6.72% | 3.11%
NCC(=O)N1CCCC(c2cncc(Nc3ncccn3)n2)C1 (configuration not stated) | 1.44% | 1.91%
CC(C(=O)N1CCc2ccccc2C1)n1cc(Br)cn1 (configuration not stated) | 2.59% | -59.4%
CCc1ccc(C(=O)O)cc1S(=O)(=O)Nc1ccc(F)c(C#N)c1 | 4.35% | -1.93%
COc1cccc(COCC(=O)N2CCCC(n3ccnc3)C2)c1 (configuration not stated) | -3.41% | 23.8%
Cc1c[nH]cc1C(=O)N1CCN(CCc2cccs2)CC1 | -4.34% | -33.2%
Cc1nnc(CN2CCN(CCOc3ccccc3C#N)CC2)n1C | 3.6% | 3.89%
CC(NC(=O)N1CCN(c2ccc(Cl)cc2)CC1)C(=O)N1CCSCC1 (configuration not stated) | -5.11% | 11.9%
Cc1nc(C2CCCN(C(=O)c3ccco3)C2)no1 (configuration not stated) | -1.47% | -1.79%
O=C(CCc1ccccc1)C1CCCN(C(=O)c2ncc(F)cc2F)C1 (configuration not stated) | 7.65% | 2.26%
CCN1CCN(C(=O)C(C)N2CCN(Cc3nccn3C)CC2)CC1 (configuration not stated) | 0.262% | -3.01%
Cc1nc(CC(=O)N2CCCCC2c2ccn3ccnc3n2)cs1 (configuration not stated) | -0.0744% | 4.13%

SMILES | Percent Effect [1] | Percent Effect [2]
Cn1cc(CN2CC[C@@H]3[C@@H](CCC(=O)N3CCC3=CCCCC3)C2)cn1 | 0.0912% | -13%
Cc1cc(S(=O)(=O)NCc2cccc(C(=O)N3CCCC3)c2)c(C)s1 | 2.16% | 5.68%
Cn1ncc2c(=O)[nH]c(CN3CCCC3CC3CCCCC3)nc21 (configuration not stated) | -3.06% | 22.5%
NC[C@H]1CC[C@H](C(NC(=O)c2ccccc2)c2ccccn2)CC1 (some centres not stated) | 1.63% | -25.2%
c1ncn(Cc2cnc3n2CCN(Cc2ccsc2)CC3)n1 | -1.22% | -2.1%
Cc1ccc(-n2nnc(C(=O)NS(C)(=O)=O)c2C2CC2)cc1 | 0.379% | -7.97%
COc1ccc(NC(=O)NCC(O)c2ccc(F)cc2F)c(OC)c1 (configuration not stated) | 1.18% | -4.16%
Cc1ccc(-c2nc(CN3CCn4c(nnc4C4CC4)C3)co2)cc1 | -1.28% | 10.1%
COC[C@@]12CC[C@@H](N3CCOCC3)C[C@H]1CCN(c1ncccc1Cl)C2 | -2.31% | 23%
O=c1[nH]c2c(c(=O)n1C1CCCCC1)CCC2Nc1ccccc1Cl (configuration not stated) | 4.33% | -5.14%
Cc1ccc(NC(=O)C2CSCN2C(=O)c2cnccn2)c(C)c1 (configuration not stated) | 1.01% | -39.3%
c1csc(N2CCCN(Cc3nc(C4CC4)no3)CC2)n1 | -1.91% | 12.8%
COCCNC(=O)NCCc1ccn(-c2ccccc2)n1 | -4.41% | 3.32%
Cc1cc(C)n(CC2CN(CC(=O)NC3CCCC3)CCO2)n1 (configuration not stated) | 0.91% | 13.3%
CCCc1nc(C)cc(N2CCC3(CCC(=O)N(CC4CC4)C3)CC2)n1 | 3.82% | -18.5%
CC(NC(=O)NCCNc1cnccn1)c1cccs1 (configuration not stated) | -0.971% | -34.6%
c1cnnc(N2CCCC2CNCc2nc(C3CC3)no2)c1 (configuration not stated) | -4.43% | 5.95%
COCC(=O)N1CCCC1c1cc(Nc2nnc(C)s2)nc(C)n1 (configuration not stated) | -3.43% | -14.2%
COCc1cccc(CNC(=O)CN2CCCC2c2noc(C)n2)c1 (configuration not stated) | -0.723% | 14.4%
Cc1ccccc1CN1CCC2(COCc3cnc(N(C)C)nc32)C1 (configuration not stated) | -3.4% | -15.8%
c1ccc(-c2noc(CN3CCc4cncnc4C3)n2)nc1 | 2.21% | -24.6%
CCN1CCN(c2ccc(F)cc2C(C)NCc2ccncc2)CC1 (configuration not stated) | -0.494% | 14.3%
CC(C)C(=O)N1CCCC(c2cc(C(F)F)n3ncnc3n2)C1 (configuration not stated) | 1.92% | -11.7%
CCc1noc(CN(C)Cc2ccc(N3CCCCC3)cc2)n1 | -2.17% | -19.3%
CC(NC(=O)NCc1cccc(N2CCCC2=O)c1)c1ccccc1 (configuration not stated) | -1.99% | 21.2%
